Assay [1] addresses Calcium and integrin-binding protein 1 (Homo sapiens) (UniProt Q99828). Nature of the assay: Primary qHTS for Identification of Calcium Integrin Binding Protein 1 (CIB1) Competitor (AID 1508620).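 Further: GST tagged CIB1 binding a fluorescein labelled alphaIIb integrin peptide tracer; top concentration of the series differs between compounds.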 The conditions noted are these: CIB1-GST / FITC-alphaIIb peptide fluorescence polarization; series mostly up to 57.7 µM. The gist of the method:
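Fluorescence polarization competition: CIB1-GST (1 uM final) preincubated with compound 15 min at room temperature, then FITC-labeled alphaIIb peptide (100 nM final) added for another 15 min. Polarization read at Ex 480/Em 540.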

Assay [2] is described as follows: Primary qHTS for small molecule stabilizers of the endoplasmic reticulum resident proteome: Secreted ER Calcium Modulated Protein (SERCaMP) assay (AID 1508630). Further: potency means the concentration at half of the fitted maximal effect. The following applies: SH-SY5Y GLuc-SERCaMP (Gaussia luciferase released on ER calcium loss) secretion, thapsigargin, luminescence; series mostly up to 38.4 µM. The essentials:
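GLuc-SERCaMP-expressing SH-SY5Y cells, pretreated 16 h with compound, are challenged with thapsigargin to empty ER calcium stores; after 4 h, coelenterazine is added directly to the medium and luminescence is imaged.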

In assay [3] the target is Cytochrome P450 2C9 (Homo sapiens) (UniProt P11712). Nature of the assay: Cytochrome P450 family 2 subfamily C member 9 (CYP2C9) small molecule antagonists: luciferase biochemical (cell-free) qHTS assay (AID 1645842; active means well fitted curve in the direction sought with a large enough effect in the repeat runs; an effect the other way counts as inactive or inconclusive; further: nearly all actives have a fitted effect of over 55% in size; further: potency means the concentration at half of the fitted maximal effect). The following applies: P450-Glo CYP2C9 enzyme assay, luciferin luminescence; series mostly up to 57.4 µM. The essentials:
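Luminescence, after 20 min with luciferin detection reagent, reflected CYP2C9 turnover during a 1 h NADPH-driven reaction at 37C. Enzyme-substrate mix contained 0.4% bovine serum albumin and was preincubated with compound 10 min at room temperature.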

The target of assay [4] is Cytochrome P450 2D6 (Homo sapiens) (UniProt P10635). Nature of the assay: Cytochrome P450 family 2 subfamily D member 6 (CYP2D6) small molecule antagonists: luciferase biochemical (cell-free) qHTS assay (AID 1645840; active means well fitted curve in the direction sought with a large enough effect in the repeat runs; an effect the other way counts as inactive or inconclusive; further: nearly all actives have a fitted effect of over 55% in size). The conditions noted are these: P450-Glo CYP2D6 enzyme, luciferin luminescence, 1 h; series mostly up to 57.4 µM. The essentials: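 P450-Glo luminescent screen: recombinant CYP2D6 enzyme–proluciferin substrate mix preincubated with compound 10 min at room temperature, then NADPH regeneration added for 1 h at room temperature. Detection reagent added for 20 min; luciferin light read as relative luminescence units.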
Sequence of Cytochrome P450 2D6 (Homo sapiens) (P10635 whole entry, looked up): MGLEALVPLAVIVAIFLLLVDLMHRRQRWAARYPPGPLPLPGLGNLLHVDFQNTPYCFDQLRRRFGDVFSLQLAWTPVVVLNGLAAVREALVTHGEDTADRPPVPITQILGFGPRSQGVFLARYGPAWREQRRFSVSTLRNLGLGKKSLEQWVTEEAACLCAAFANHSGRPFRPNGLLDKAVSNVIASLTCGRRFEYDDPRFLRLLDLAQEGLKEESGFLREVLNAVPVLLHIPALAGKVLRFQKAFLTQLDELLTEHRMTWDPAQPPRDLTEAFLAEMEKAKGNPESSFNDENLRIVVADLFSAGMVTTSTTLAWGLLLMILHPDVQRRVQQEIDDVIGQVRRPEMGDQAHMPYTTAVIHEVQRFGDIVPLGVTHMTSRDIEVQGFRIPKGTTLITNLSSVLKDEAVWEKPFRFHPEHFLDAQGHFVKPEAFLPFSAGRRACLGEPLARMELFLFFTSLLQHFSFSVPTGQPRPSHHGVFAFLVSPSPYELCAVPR

A short description of assay [5]: A High-Content qHTS Against Drug Library for the Identification of Small Molecules that Inhibit DYT1 Early Onset Primary Dystonia-Associated Cell Pathology (AID 1645839; calls by dose curve; further: potency means the concentration at half of the fitted maximal effect). The conditions noted are these: HEK293 Flp-In EGFP-delE TorsinA, punctate imaging, 48 h; series mostly up to 46.1 µM. The gist of the method: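 Readout: %pathology, the punctate EGFP-TorsinA distribution from imaging, as the primary channel and cell count as the toxicity counterscreen. HEK293 Flp-In cells expressing delE TorsinA were induced with tetracycline and treated with compound for 48 h.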

Where “and” joins values, the source holds several entries; their conditions need not be identical. Equal entries are not always repeated. Results filed as inconclusive are left out. Where a call stands in place of a potency, no number is given. Calls of active or inactive are those of the source. Unless noted, the call rests on the fitted dose curve; in most records, active means well fitted curve in the direction sought with a large enough effect; inconclusive means small, poorly fitted or top-dose-only effect, or another doubt; inactive means no such curve, though single readings can be large; an effect the other way counts as inactive or inconclusive.

Sequence of Calcium and integrin-binding protein 1 (Homo sapiens) (Q99828 whole entry, looked up): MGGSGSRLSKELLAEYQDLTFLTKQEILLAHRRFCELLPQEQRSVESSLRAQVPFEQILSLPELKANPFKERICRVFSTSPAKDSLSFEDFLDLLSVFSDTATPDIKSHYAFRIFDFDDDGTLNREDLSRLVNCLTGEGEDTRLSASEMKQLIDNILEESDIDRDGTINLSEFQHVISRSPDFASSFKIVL
Sequence of Cytochrome P450 2C9 (Homo sapiens) (P11712 whole entry, looked up): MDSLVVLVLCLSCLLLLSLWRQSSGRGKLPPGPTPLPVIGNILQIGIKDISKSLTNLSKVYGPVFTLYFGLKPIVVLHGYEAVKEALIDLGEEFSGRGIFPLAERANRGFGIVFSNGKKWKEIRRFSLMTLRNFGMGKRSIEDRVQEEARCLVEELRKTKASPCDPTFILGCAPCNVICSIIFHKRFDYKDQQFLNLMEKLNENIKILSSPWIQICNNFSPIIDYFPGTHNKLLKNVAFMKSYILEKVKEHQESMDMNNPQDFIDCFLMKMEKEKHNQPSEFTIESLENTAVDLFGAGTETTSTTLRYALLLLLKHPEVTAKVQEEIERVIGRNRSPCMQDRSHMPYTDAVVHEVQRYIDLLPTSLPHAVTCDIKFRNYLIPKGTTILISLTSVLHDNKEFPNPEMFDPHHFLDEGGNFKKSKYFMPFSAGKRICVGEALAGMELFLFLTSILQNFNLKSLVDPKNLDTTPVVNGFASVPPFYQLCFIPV

With `Nc1ccn([C@@H]2CS[C@H](CO)O2)c(=O)n1`, in assay [1], the result was inactive. The Potency entry in assay [2] and in assay [3] was “inactive” each time.

With `COc1ccc(C(=O)CC2(O)C(=O)Nc3c(Cl)ccc(Cl)c32)cc1` (stereo not given), the result in assay [1] was inactive. Besides, the Potency entry in assay [2] and in assay [4] was “inactive” each time. Moreover, the Potency in assay [3] is 16.9 µM (active) and 15.1 µM (active).

With `CCC[C@H](NC(=O)C(C#N)=Cc1cccc(Br)n1)c1ccccc1`, the Potency result in assay [2] is “inactive”.

As for `O=C(c1ccc(Nc2nccc(-c3cc4ccccc4s3)n2)cc1)N1CCC(N2CCCC2)CC1`, the result in assay [1] was inactive. The Potency result in assay [2] and in assay [3] was “inactive” throughout.

In the case of `Cc1ccc(CN2CCNCC2)cc1NC(=O)CNc1ccc(F)c(F)c1`, the result in assay [1] was inactive. Also, the Potency result in assay [2] and in assay [3] was “inactive” in each case.

For the compound `C1Cc2[nH]nc(-c3nn[nH]n3)c2C1`, the result in assay [1] was inactive. Besides, the Potency entry in assay [4] and in assay [3] was “inactive” each time.

Regarding `CC(C)CC(=O)Nc1n[nH]c2c1CN(C(=O)C1CCN(C)CC1)C2(C)C`, the result in assay [1] was inactive. Also, the Potency result in assay [2] and in assay [3] was “inactive” each time.

`COc1cccc(-c2ccc(NC(=O)C3=C(C(=O)O)CCC3)c(F)c2)c1`: the result in assay [1] was inactive. The Potency result in assay [2] is “inactive”. The Potency in assay [3] is 21.3 µM (active) and 26.8 µM (active).

For the compound `COc1ccc(F)c(F)c1C(=O)c1cnc(NC2CCN(S(C)(=O)=O)CC2)nc1N`, the outcome in assay [1] was inactive. The Potency entry in assay [2] was “inactive”. For the same compound, the Potency in assay [3] was 10.7 µM (active) and 19 µM (active).

As for `CCN(CC)CCNC(=O)c1ccc2nc(-c3ccccc3)c(-c3ccc(CN4CCC(n5c(=O)[nH]c6ccccc65)CC4)cc3)nc2c1`, the Potency entry in assay [2] is “inactive”.

For the compound `CC[C@@H]1C(=O)N(C)c2cnc(Nc3ccc(C(=O)NC4CCC(N5CCN(CC6CC6)CC5)CC4)cc3OC)nc2N1C(C)C` (stereo not given in full), in assay [1], the result was inactive. Moreover, the Potency entry in assay [2] was “inactive”. Besides, the Potency in assay [3] was 7.56 µM (active) and 12 µM (active).

`CC(C)(O)CCc1ccc(OCc2cc(-c3cccc(OC(F)F)c3)c3ncccc3c2)cc1`: the Potency entry in assay [2] is “inactive”.

As to `Cn1cncc1[C@@](N)(c1ccc(Cl)cc1)c1ccc2c(c1)c(-c1cccc(Cl)c1)cc(=O)n2C`, the result in assay [1] was inactive. Besides, the Potency entry in assay [2] is “inactive”. In assay [3], the Potency was 0.169 µM (active).

As for `CC(=O)c1c(C)c2cnc(Nc3ccc(N4CCNCC4)cn3)nc2n(C2CCCC2)c1=O`, in assay [1], the outcome was inactive. Moreover, the Potency in assay [2] is 5.95 µM (active). For the same compound, in assay [3], the Potency entry is “inactive”.

In the case of `COc1cc2c(Oc3ccc(NC(=O)C4(C(=O)Nc5ccc(F)cc5)CC4)cc3F)ccnc2cc1OCCCN1CCOCC1`, the result in assay [1] was inactive. Besides, in assay [2], the Potency entry was “inactive”. Further, the Potency in assay [3] is 3.01 µM (active).

Take `CS(=O)(=O)N1CCN(Cc2cc3nc(-c4cccc5[nH]ncc45)nc(N4CCOCC4)c3s2)CC1`: the Potency result in assay [2] was “inactive”.

Consider `Nc1nc(-c2nn(Cc3ccccc3F)c3ncccc23)nc(N)c1N1CCOCC1`, for which the Potency entry in assay [2] was “inactive”.

In the case of `COc1cc(=C2C=c3ccccc3=N2)[nH]c1=Cc1[nH]c(C)cc1C`, the Potency result in assay [2] is “inactive”.

Regarding `C=CC(=O)Nc1cc2c(Nc3ccc(F)c(Cl)c3)ncnc2cc1OCCCN1CCOCC1`, in assay [1], the outcome was inactive. In addition, the Potency entry in assay [2] and in assay [3] was “inactive” throughout.

`O=C(NCCCNc1nc(Nc2cccc(NC(=O)N3CCCC3)c2)ncc1I)c1cccs1`: the Potency entry in assay [2] is “inactive”.

Turning to `C[C@H]1C[C@@H]2[C@@H]([C@@H](O)C[C@@]3(C)[C@H]2CC[C@]3(O)C(=O)CO)[C@@]2(C)C=CC(=O)C=C12`, the Potency entry in assay [2] was “inactive”.

On to `O=C(Nc1cn[nH]c1-c1nc2ccc(CN3CCOCC3)cc2[nH]1)NC1CC1`, for which the result in assay [1] was inactive. Besides, the Potency entry in assay [2] and in assay [3] was “inactive” each time.

With `O=c1[nH]nc(Sc2ncc([N+](=O)[O-])s2)n1-c1ccc2c(c1)OCCO2`, the Potency result in assay [2] was “inactive”.

As for `Cn1c(=O)n(-c2ccc(C(C)(C)C#N)cc2)c2c3cc(-c4cnc5ccccc5c4)ccc3ncc21`, in assay [2], the Potency entry is “inactive”.

`O=C(O)Cn1nnc(-c2cc(N3CCC(Oc4cc(F)ccc4Br)CC3)no2)n1`: the outcome in assay [1] was inactive. For the same compound, the Potency result in assay [2] was “inactive”. In addition, in assay [3], the Potency was 13.5 µM (active).

`COC(=O)C1=C(C)NC(C)=C(C(=O)OCCN2CCN(C(c3ccccc3)c3ccccc3)CC2)C1c1cccc([N+](=O)[O-])c1` (stereo not given): the result in assay [1] was inactive. The Potency in assay [5] was 8.91 µM (active); in assay [3], 1.55 µM (active).

Consider `COc1cc2c(Nc3ccc(NC(=O)c4ccccc4)cc3)ncnc2cc1OCCCN1CCOCC1`, for which the Potency result in assay [2] is “inactive”.

For `Nc1ncnc2c1c(-c1cnc3[nH]ccc3c1)nn2C1CCCC1`, in assay [1], the outcome was inactive. For the same compound, the Potency in assay [3] is 0.425 µM (active).

For the compound `COc1cc(Nc2ncc(F)c(Nc3ccc4c(n3)N(COP(=O)(O)O)C(=O)C(C)(C)O4)n2)cc(OC)c1OC`, the result in assay [1] was inactive. Also, the Potency result in assay [2] is “inactive”. In assay [3], the Potency is 10.7 µM (active).

Consider `Cn1cc(-c2ccncc2)c(-c2ccc(OCc3ccc4ccccc4n3)cc2)n1`, for which the result in assay [1] was inactive. Besides, in assay [2], the Potency entry is “inactive”. Besides, the Potency in assay [3] was 0.601 µM (active).

`COc1ccc(-c2cc3c(C)nc(N)nc3n(C3CCC(OCCO)CC3)c2=O)cn1` (stereo not given): the outcome in assay [1] was inactive. The Potency result in assay [2] was “inactive”. Also, the Potency in assay [3] is 5.35 µM (active) and 4.25 µM (active).

`NCC(=O)Nc1ccc(-n2nc(C(F)(F)F)cc2-c2ccc3c(ccc4ccccc43)c2)cc1`: in assay [1], the result was inactive. For the same compound, in assay [2], the Potency result is “inactive”. Also, in assay [3], the Potency is 4.77 µM (active).

Regarding `CNc1nccc(-c2cccnc2Oc2cc(C(=O)Nc3cccc(C(F)(F)F)c3)ccc2C)n1`, the result in assay [1] was inactive. For the same compound, the Potency result in assay [2] is “inactive”. For the same compound, in assay [3], the Potency is 3.01 µM (active).

For `CN(C1CCc2c(c3ccccc3n2CC(=O)O)C1)S(=O)(=O)c1ccc(F)cc1` (stereo not given), the outcome in assay [1] was inactive. Further, in assay [4], the Potency result was “inactive”. Further, in assay [3], the Potency was 19 µM (active) and 13.5 µM (active).

As to `CC1(C)CC(=O)c2c(C(F)(F)F)nn(-c3ccc(C(N)=O)c(NC4CCC(OC(=O)CN)CC4)c3)c2C1` (stereo not given), the result in assay [1] was inactive. The Potency result in assay [2] is “inactive”. For the same compound, the Potency in assay [3] is 2.68 µM (active).

`O=C(O)c1ccc2c(c1)nc(Nc1cccc(Cl)c1)c1ccncc12`: the outcome in assay [1] was inactive. For the same compound, in assay [2], the Potency result was “inactive”. Moreover, in assay [3], the Potency was 12 µM (active).

Turning to `NC(=O)c1cccc2cn(-c3ccc([C@@H]4CCCNC4)cc3)nc12`, the outcome in assay [1] was inactive. Besides, the Potency entry in assay [2] and in assay [3] was “inactive” throughout.

Consider `Cc1cc(Nc2ncnc3ccc(-c4ccc(CNCCS(C)(=O)=O)o4)cc23)ccc1Oc1ccn2ncnc2c1`, for which the outcome in assay [1] was inactive. Besides, in assay [2], the Potency result is “inactive”. Also, the Potency in assay [3] was 12 µM (active).

In the case of `COc1cc(-c2nn(C3CCC(N4CCN(C(C)=O)CC4)CC3)c3ncnc(N)c23)ccc1NC(=O)c1cc2ccccc2n1C` (stereo not given), the result in assay [1] was inactive. Besides, in assay [2], the Potency entry was “inactive”. The Potency in assay [3] is 3.01 µM (active).

(Values after PubChem BioAssay (NCATS).)
